Compound activity: PubChem, several laboratories
Sampled rows, rich in hits. Any-hit rate of the full collection: about 0.81%.
Bim-Bcl-W: inhibitors of Bim-Bcl-W interaction, human; Q92843; bead-based flow cytometry, Bim peptide-Bcl-W binding; inhibition, % at 10 µM; 190,000 compounds, 0.02% hits;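 note: 0% = bound tracer without compound and 100% = peptide blocker; higher means less fluorescent Bim peptide bound to Bcl-W beads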
Target sequence (Q92843 whole entry, looked up): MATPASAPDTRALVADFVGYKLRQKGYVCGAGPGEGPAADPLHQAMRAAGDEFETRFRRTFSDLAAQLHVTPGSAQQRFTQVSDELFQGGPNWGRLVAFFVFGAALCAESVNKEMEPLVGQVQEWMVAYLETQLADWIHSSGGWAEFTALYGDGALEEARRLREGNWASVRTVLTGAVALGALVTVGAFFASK
Bcl-B Bim block: inhibitors of Bim-Bcl-B interaction, human | bead-based flow cytometry, Bim peptide-Bcl-B binding | inhibition, % at 10 µM | AID 951 | Q9HD36 | 190,000 compounds, 0.073% hits;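 note: 0% = tracer peptide without compound and 100% = reference inhibitor peptide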
Bim-Bcl-2: inhibitors of Bim-Bcl-2 interaction, human; P10415; Bead-based flow cytometry, Bim peptide-Bcl-2 binding; inhibition, % at 10 µM; 190,000 compounds, 0.06% hits; in the data active = inhibition above about 40%; inconclusive = no clear call, values can overlap the other calls;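 note: 0% = no compound wells with probe peptide and 100% = reference peptide inhibitor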
Bfl-1 Bim block: inhibitors of Bim-Bfl-1 interaction, human | AID 1008 | 190,000 compounds, 0.12% hits | Q16548 | Bead-based flow cytometry, Bim-Bfl-1 binding inhibition | inhibition, % at 10 µM;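 note: 0% = wells without compound plus tracer and 100% = blocker peptide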
Target sequence (Q16548 whole entry, looked up): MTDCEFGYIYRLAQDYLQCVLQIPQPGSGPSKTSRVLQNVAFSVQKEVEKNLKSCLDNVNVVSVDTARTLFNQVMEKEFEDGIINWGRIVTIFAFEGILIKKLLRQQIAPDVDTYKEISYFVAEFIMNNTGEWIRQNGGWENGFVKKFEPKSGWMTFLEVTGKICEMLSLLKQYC
Bim-Bcl-XL: human Bim-Bcl-XL interaction inhibition. Bim peptide-Bcl-XL binding, bead flow cytometry, fluorescence. inhibition, % at 10 µM. 190,000 compounds, 0.04% hits. AID 1007
Target sequence (Q07817 whole entry, looked up): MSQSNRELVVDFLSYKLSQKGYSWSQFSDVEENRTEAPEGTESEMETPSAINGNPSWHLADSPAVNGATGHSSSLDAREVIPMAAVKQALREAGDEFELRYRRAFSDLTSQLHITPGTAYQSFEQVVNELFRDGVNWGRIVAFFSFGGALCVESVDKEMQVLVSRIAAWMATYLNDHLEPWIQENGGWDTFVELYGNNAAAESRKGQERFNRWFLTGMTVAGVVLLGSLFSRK
Bcl-xL primary: inhibitors of human Bcl-xL. inhibition, % at 10.9 µM. AID 2129. 320,000 compounds, 0.7% hits. GST-Bcl-xL / FITC-Bim BH3 peptide fluorescence polarization. Q07817;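 active = inhibition above the mean of all tested compounds plus 3 SD, cutoff set per campaign, cut at about 30% in these data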;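 note: 0% = DMSO wells and 100% = unlabeled Bim-BH3 peptide competitor; inhibitors lower millipolarization by displacing the labeled peptide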
Numbers without * were called inactive; u = inconclusive; x = no result shown; + = active, no number. Cut-off read from the data, not from the text of the source, unless noted: active = inhibition above about 40%.

SMILES	Bim-Bcl-W	Bcl-B Bim block	Bim-Bcl-2	Bfl-1 Bim block	Bim-Bcl-XL	Bcl-xL primary
Cc1cc(/C=C(\C#N)c2nc3ccccc3[nH]2)c(C)n1C	-1.0	-11.0	-3.0	3.0	-3.0	110.0*
COc1ccccc1-n1c(C)c2c(OC)cccc(=O)c2c1C	0.0	-3.0	1.0	8.0	-2.0	39.4*
CC(CCC(=O)O)C1CC[C@H]2C3CCC4CC(=O)CCC4(C)[C@H]3CC(=O)C12C (some centres not stated)	x	x	x	x	x	1.6
CC(C)SCC(=O)Nc1ncc2c(n1)-c1ccccc1CC2	-2.0	-4.0	0.0	-4.0	-1.0	34.7*
Cc1cc(C(=O)CCC(=O)NCC2COc3ccccc3O2)c(C)s1 (configuration not stated)	x	x	x	x	x	4.3
CN=Cc1nc(-c2ccccc2)oc1O	x	x	x	x	x	-2.9
CCOc1cc(S(=O)(=O)NCc2cccnc2)c(C)cc1C	-1.0	-1.0	0.0	-4.0	0.0	0.6
CCSC1=N/C(=C\c2ccc(-c3ccccc3[N+](=O)[O-])o2)C(=O)S1	9.0	-21.0	0.0	5.0	-1.0	74.2*
Cc1cccn2c(=O)c(C=C(C#N)C#N)c(N3CCN(C)CC3)nc12	x	x	x	x	x	58.2*
CCCCNc1cc(Cl)nc(N)n1	x	x	x	x	x	30.3*
CC(=O)c1ccc(S(=O)(=O)N2CCn3cccc3C2C)cc1 (configuration not stated)	x	x	x	x	x	42.8*
CSCCC(NS(=O)(=O)c1ccc(C)cc1)C(=O)NC1CCCCCC1 (configuration not stated)	x	x	x	x	x	2.5
CC1(OC(=O)c2ccco2)C(=O)C=C2C=C(C3CC3)OC=C2C1=O (configuration not stated)	x	x	x	x	x	75.0*
COc1ccccc1C(=O)Nc1ccnn1C1CCN(C(C)CSC)CC1 (configuration not stated)	x	x	x	x	x	41.5*
C/C1=C\CCC2C(/C=C(\C)CC1)OC(=O)C2CN1CCCCC1 (configuration not stated)	x	x	x	x	x	3.5
COc1ccccc1CNC(=O)CSC(=S)N1CCCC1	x	x	x	x	x	0.0
Cc1ccc(-c2cc(C(=O)N3CCN(C(=O)c4ccco4)CC3)[nH]n2)cc1C	x	x	x	x	x	7.0
O=C(c1cc(F)ccc1F)C1CCCN(C(=O)CCCN2CCCCC2=O)C1 (configuration not stated)	0.0	1.0	0.0	4.0	0.0	50.8*
COc1ccc(OC)c(-c2oc3ccccc3c(=O)c2O)c1	4.0	-12.0	-8.0	-12.0	-2.0	2.3
COc1ccc(C2C(C(=O)c3cccs3)=C(O)C(=O)N2c2nnc(C)s2)cc1OC (configuration not stated)	-5.0	-5.0	-1.0	0.0	-5.0	83.7*
N=c1c(C(=O)NCc2ccco2)cc2c(=O)n3ccccc3nc2n1Cc1ccccc1	-2.0	-1.0	-1.0	3.0	-1.0	37.6*
Cc1cccc(N2C(S)=C(C#N)C(=O)NC2c2cccs2)c1 (configuration not stated)	25.0	18.0	21.0	42.0*	35.0	-3.4
Cc1ccc(-c2nnc(CCC(=O)NCc3csc(C)n3)o2)s1	x	x	x	x	x	7.1
Cc1ccc(C)n1-c1ccc(C(=O)N2CCOCC2)cc1	1.0	5.0	-7.0	-11.0	-1.0	16.5
Cc1c(NC(=O)Nc2cccc(C#N)c2)c(=O)n(-c2ccccc2)n1C	x	x	x	x	x	2.0
SMILES	Bim-Bcl-W	Bcl-B Bim block	Bim-Bcl-2	Bfl-1 Bim block	Bim-Bcl-XL	Bcl-xL primary
Cc1ccc(NC(=O)Nc2ccc3c(c2)OCO3)cc1F	x	x	x	x	x	1.8
CN(CCNC(=O)c1ccc(CS(=O)(=O)c2c(Cl)cccc2Cl)o1)CCc1ccccc1	x	x	x	x	x	-2.9
CC1(OC(=O)c2cnc3ccccc3n2)C(=O)C=C2C=C(C3CC3)OC=C2C1=O (configuration not stated)	x	x	x	x	x	117.6*
CN(C)c1ccc(NC(=O)C(=O)C2C(=O)Nc3ccccc32)cc1 (configuration not stated)	x	x	x	x	x	5.0
COc1ccc(OC)c(NC(=S)NCc2ccccc2OC)c1	-3.0	-6.0	0.0	-5.0	-6.0	30.4*
Cc1ccc(C(=O)NC(O)C(Cl)Cl)cc1 (configuration not stated)	-4.0	-6.0	-5.0	-2.0	-6.0	-1.7
CCOc1ccc(NC(=O)C(=O)NCc2ccncc2)cc1	0.0	0.0	-1.0	-2.0	-3.0	7.7
O=C(c1cc(=O)c2ccccc2o1)N1CCN(c2ccccc2F)CC1	58.0*	52.0*	66.0*	58.0*	37.0	1.5
Cc1ccc(/C=C/C(=O)Nc2nnc(C)s2)o1	0.0	-23.0	2.0	12.0	-5.0	6.5
CC(C)C1=C2OC(N)=C(C#N)C(C#N)=C2C(C)CC1 (configuration not stated)	0.0	-13.0	0.0	3.0	0.0	35.0*
Cc1cc(-c2nc(C)c(-c3nnc(SCC(=O)Nc4ccc(Cl)cc4)n3C)s2)no1	x	x	x	x	x	-1.9
O=c1[nH]c(=O)c2nnc(N/N=C/c3ccccc3F)nc2[nH]1	x	x	x	x	x	7.8
CC(=O)N1CC=C2C(C#N)=C(N)C(C#N)(C#N)[C@H](c3ccoc3)[C@H]2C1	-1.0	-2.0	-2.0	-1.0	-2.0	43.9*
CCC(=O)OC1(C)C(=O)C=C2C=C(C3CC3)OC=C2C1=O (configuration not stated)	x	x	x	x	x	59.3*
Cc1ccc(S(=O)(=O)c2cc3c(=O)n4ccccc4nc3n(Cc3ccco3)c2=N)cc1	3.0	-5.0	-6.0	-3.0	0.0	37.9*
CC(C)N(C)C1CCN(C(=O)Nc2ccc(Cl)cc2)CC1	-3.0	-7.0	-6.0	-6.0	-12.0	-1.7
Cc1ccc(Sc2c(C#N)c(-c3ccccc3)nn2C)cc1	10.0	68.0*	78.0*	47.0*	8.0	4.2
CN1CCN(/N=C/c2c3ccccc3c(Cl)c3ccccc23)CC1	-1.0	-2.0	-3.0	0.0	-2.0	110.6*
CC(C)(C)C(=O)[C@@H]1[C@@H]2C(=O)N(c3ccc4c(c3)OCCO4)C(=O)[C@@H]2C2c3ccccc3C=CN21 (some centres not stated)	0.0	3.0	2.0	2.0	3.0	-2.3
O=C1c2cccc3cccc(c23)N1Cc1ccc(F)cc1	-1.0	-3.0	1.0	0.0	-3.0	-1.2
CC(C)CCN(C)C1CCN(C(=O)Nc2c(F)cccc2F)CC1	0.0	-7.0	-10.0	-9.0	-3.0	36.5*
COc1ccc(S(=O)(=O)N2CC(C)OC(C)C2)cc1C(=O)N1CCCCC1 (configuration not stated)	x	x	x	x	x	-1.1
COc1cccc(NC(=S)N(CCc2c(C)[nH]c3ccc(C)cc23)Cc2cccs2)c1	-2.0	-2.0	-2.0	0.0	-3.0	-2.2
Cc1cc(/C=C(/C#N)c2nc3ccccc3[nH]2)c(C)n1-c1cccc([N+](=O)[O-])c1	5.0	-5.0	-3.0	-6.0	-7.0	10.2
COc1ccc2ccc3c(c2c1)N=CC1(O3)N(C)c2ccccc2C1(C)C (configuration not stated)	2.0	6.0	-30.0	0.0	3.0	35.8*
